Reference: PubChem BioAssay (Tox21)
Results filed as inconclusive are left out. Calls of active or inactive are those of the source. Unless noted, calls come from the whole dose curve.

Columns and labels:
[1] = Nuclear factor erythroid 2-related factor 2/antioxidant responsive element (Nrf2/ARE) small molecule agonists: qHTS cell viability counter screen in human keratinocytes (AID 1919968; active = well fitted curve in the direction sought with a large enough effect in the repeat runs; an effect the other way counts as inactive or inconclusive; note: nearly all actives have a fitted effect of over 55% in size)
In short: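 Cytotoxicity was multiplexed with the Nrf2/ARE luciferase assay in the same wells. Stably transfected HaCaT keratinocytes were treated with test compounds for 23 h at 37 C. Cell viability was then measured by CellTiter-Fluor fluorescence.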

[2] = Nuclear factor erythroid 2-related factor 2/antioxidant responsive element (Nrf2/ARE) small molecule agonists: luciferase reporter gene qHTS assay in human keratinocytes (AID 1919969); note: nearly all actives have a fitted effect of over 35% in size
[3] = molecular target: Gonadotropin-releasing hormone receptor (Homo sapiens) (UniProt P30968); assay: Human gonadotropin-releasing hormone receptor (GnRHR) small molecule agonists, calcium flux assay in GnRHR-HEK293 cells (AID 1920063); note: nearly all actives have a fitted effect of over 35% in size
Sequence of Gonadotropin-releasing hormone receptor (Homo sapiens) (P30968 whole entry, looked up): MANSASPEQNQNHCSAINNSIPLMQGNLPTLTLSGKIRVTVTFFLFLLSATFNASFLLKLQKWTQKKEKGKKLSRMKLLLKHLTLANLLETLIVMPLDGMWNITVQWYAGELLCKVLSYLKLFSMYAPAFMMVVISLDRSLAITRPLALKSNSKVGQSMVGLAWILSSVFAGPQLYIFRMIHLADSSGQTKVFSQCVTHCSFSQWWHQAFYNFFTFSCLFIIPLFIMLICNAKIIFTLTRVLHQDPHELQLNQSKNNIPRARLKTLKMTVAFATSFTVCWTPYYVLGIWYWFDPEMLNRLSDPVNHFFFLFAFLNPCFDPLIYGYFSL
In short: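 Agonist activity was measured as intracellular calcium flux in HEK293 cells engineered to stably express human GnRHR. After dye loading for 1 hour at 37 C, compounds in DMSO were added and fluorescence was followed for 3 minutes.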

[4] = molecular target: KiSS-1 receptor (Homo sapiens) (UniProt Q969F8); assay: Human kisspeptin (KISS1R) small molecule agonists, calcium flux assay in KISS1R-HEK293 cells (AID 1920064; active = well fitted curve in the direction sought with a large enough effect in the repeat runs; an effect the other way counts as inactive or inconclusive)
Sequence of KiSS-1 receptor (Homo sapiens) (Q969F8 whole entry, looked up): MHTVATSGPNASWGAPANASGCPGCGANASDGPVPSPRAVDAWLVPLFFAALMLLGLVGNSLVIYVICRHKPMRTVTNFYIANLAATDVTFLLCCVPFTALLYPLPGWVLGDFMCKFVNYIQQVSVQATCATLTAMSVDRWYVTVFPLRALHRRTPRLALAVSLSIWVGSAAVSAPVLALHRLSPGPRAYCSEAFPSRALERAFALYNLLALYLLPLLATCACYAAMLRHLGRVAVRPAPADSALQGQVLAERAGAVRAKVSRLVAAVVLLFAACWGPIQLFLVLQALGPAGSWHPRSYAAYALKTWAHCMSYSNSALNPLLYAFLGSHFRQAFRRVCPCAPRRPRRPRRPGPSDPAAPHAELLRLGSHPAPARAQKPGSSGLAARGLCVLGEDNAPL
In short: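 Agonist activity is monitored as intracellular calcium rise in engineered HEK293 cells carrying human KISS1R. Cells are dye-loaded for 1 h at 37 C before compound addition, and fluorescence is recorded for 3 min.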

[5] = G protein-coupled receptor (GPCR) small molecule agonists, calcium flux assay: HEK293 wild type cell line counter screen (AID 1920065)
In short: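 Seed cells, incubate 18 h (37 C, 5% CO2); add calcium dye, 1 h at 37 C; pin-transfer compounds, ATP control or DMSO; read fluorescence 480/540 nm each second for 3 min.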

[6] = p53 small molecule agonists, cell-based qHTS assay with human liver microsomes: qHTS cell viability counter screen (AID 1963579); note: nearly all actives have a fitted effect of over 45% in size
In short: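 In this multiplexed counter screen, the reporter plates were subsequently treated with CellTiter-Glo so that cell viability, reflected by luminescence, could be recorded for p53RE-bla cells dosed 16 h with compounds under microsomal activation (HLM and NADPH).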

[7] = p53 small molecule agonists, cell-based qHTS assay with rat liver microsomes: qHTS cell viability counter screen (AID 1963580); note: nearly all actives have a fitted effect of over 45% in size
In short: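 Luminescent ATP readout (CellTiter-Glo, 30 min at room temperature) reports viability of p53RE-bla HCT-116 cells after 16 h at 37 C with test compounds under metabolic activation by rat liver microsomes and NADPH at 0.5 mg/mL final each.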

[8] = p53 small molecule agonists, cell-based qHTS assay: qHTS cell viability counter screen (AID 1963581); note: nearly all actives have a fitted effect of over 45% in size
In short: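 Viability was counter-screened in parallel with the p53 agonist reporter by measuring intracellular ATP luminescence in the same HCT-116 p53RE-bla wells after 16 h compound treatment at 37 C.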

[9] = molecular target: 5-hydroxytryptamine receptor 2A (Homo sapiens) (UniProt P28223); assay: 5-hydroxytryptamine receptor 2A (HTR2A) small molecule antagonists, cell-based qHTS assay (AID 1963586); note: nearly all actives have a fitted effect of over 45% in size
Sequence of 5-hydroxytryptamine receptor 2A (Homo sapiens) (P28223 whole entry, looked up): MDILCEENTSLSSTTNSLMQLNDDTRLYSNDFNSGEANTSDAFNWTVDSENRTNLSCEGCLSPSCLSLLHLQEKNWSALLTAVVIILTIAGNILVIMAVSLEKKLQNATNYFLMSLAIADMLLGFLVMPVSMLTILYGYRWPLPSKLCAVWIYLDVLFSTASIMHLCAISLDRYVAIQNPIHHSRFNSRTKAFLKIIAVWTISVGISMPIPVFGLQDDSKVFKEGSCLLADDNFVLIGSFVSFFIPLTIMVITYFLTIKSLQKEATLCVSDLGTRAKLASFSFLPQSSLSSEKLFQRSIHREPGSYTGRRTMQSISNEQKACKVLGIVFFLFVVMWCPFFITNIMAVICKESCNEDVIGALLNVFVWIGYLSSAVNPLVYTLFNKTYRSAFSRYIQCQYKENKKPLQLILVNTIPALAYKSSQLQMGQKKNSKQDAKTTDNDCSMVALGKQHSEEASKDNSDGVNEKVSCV
In short: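 CHO cells stably expressing human HTR2A were plated for 18 h at 37 C, then loaded with calcium dye for 1 h. Compounds were preincubated 5 min at room temperature before DOI (4 nM solution) was added. Kinetic fluorescence was read for 3 min.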

[10] = molecular target: 5-hydroxytryptamine receptor 2A (Homo sapiens) (UniProt P28223); assay: 5-hydroxytryptamine receptor 2A (HTR2A) small molecule agonists, cell-based qHTS assay (AID 1963587); note: nearly all actives have a fitted effect of over 30% in size
In short: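 HTR2A-CHO cells, plated 18 h at 37 C/5% CO2, dye-loaded 1 h at 37 C; compounds in DMSO added by pin tool (agonist mode). Intracellular calcium flux read as kinetic fluorescence on FDSS over 2 min at 1 s intervals.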

[11] = molecular target: Muscarinic acetylcholine receptor M1 (Homo sapiens) (UniProt P11229); assay: Cholinergic receptor muscarinic 1 (CHRM1) small molecule antagonists, cell-based qHTS assay (AID 1963588); note: nearly all actives have a fitted effect of over 40% in size
Sequence of Muscarinic acetylcholine receptor M1 (Homo sapiens) (P11229 whole entry, looked up): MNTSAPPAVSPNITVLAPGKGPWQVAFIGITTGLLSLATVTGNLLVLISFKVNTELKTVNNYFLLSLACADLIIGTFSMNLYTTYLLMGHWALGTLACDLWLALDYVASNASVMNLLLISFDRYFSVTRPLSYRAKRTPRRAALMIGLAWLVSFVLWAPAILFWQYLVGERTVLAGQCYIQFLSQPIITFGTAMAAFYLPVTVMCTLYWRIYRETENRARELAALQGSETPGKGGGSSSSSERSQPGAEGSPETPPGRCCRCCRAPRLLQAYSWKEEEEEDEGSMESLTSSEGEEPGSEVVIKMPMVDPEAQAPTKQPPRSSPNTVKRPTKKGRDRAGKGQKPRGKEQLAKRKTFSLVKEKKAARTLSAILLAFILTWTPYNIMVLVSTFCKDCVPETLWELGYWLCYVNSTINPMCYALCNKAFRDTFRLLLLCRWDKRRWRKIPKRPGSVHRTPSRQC
In short: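 Compounds were tested at 15 concentrations in three independent runs. Dye-loaded CHRM1-CHO cells were exposed 5 min at room temperature before stimulation by acetylcholine added at 50nM. Intracellular calcium was read kinetically on FDSS for 3 min.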

[12] = molecular target: Muscarinic acetylcholine receptor M1 (Homo sapiens) (UniProt P11229); assay: Cholinergic receptor muscarinic 1 (CHRM1) small molecule agonists, cell-based qHTS assay (AID 1963589); note: nearly all actives have a fitted effect of over 35% in size
In short: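 Cells were plated and incubated 18 h at 37 C/5% CO2, loaded with calcium dye for 1 h at 37 C, then treated with compounds in DMSO. Fluorescence was recorded kinetically at 1 sec intervals.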

[13] = molecular target: Beta-2 adrenergic receptor (Homo sapiens) (UniProt P07550); assay: Adrenergic beta2 receptor (ADRB2) small molecule antagonists, cell-based qHTS assay (AID 1963592); note: series mostly up to about 92 µM; nearly all actives have a fitted effect of over 50% in size
Sequence of Beta-2 adrenergic receptor (Homo sapiens) (P07550 whole entry, looked up): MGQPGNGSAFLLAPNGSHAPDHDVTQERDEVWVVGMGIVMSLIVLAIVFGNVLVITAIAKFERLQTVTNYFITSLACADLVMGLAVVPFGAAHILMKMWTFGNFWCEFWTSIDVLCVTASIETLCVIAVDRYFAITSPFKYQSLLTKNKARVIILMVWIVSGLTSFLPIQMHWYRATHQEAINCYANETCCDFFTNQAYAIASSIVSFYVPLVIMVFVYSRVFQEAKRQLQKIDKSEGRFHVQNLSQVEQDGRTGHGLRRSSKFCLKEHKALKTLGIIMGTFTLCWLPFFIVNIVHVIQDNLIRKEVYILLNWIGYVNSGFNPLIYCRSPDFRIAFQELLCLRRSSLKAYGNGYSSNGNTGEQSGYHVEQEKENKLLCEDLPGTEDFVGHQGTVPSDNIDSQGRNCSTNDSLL
In short: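 Assay format: CHO-ADRB2 cells, 18-20hr seeding at 37C/5% CO2, then compound plus 1nM isoproterenol agonist mix for 0.5hr RT. Homogeneous time-resolved fluorescence cAMP detection after 1hr, expressed as 665/615 nm ratio.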

[14] = molecular target: Beta-2 adrenergic receptor (Homo sapiens) (UniProt P07550); assay: Adrenergic beta2 receptor (ADRB2) small molecule agonists, cell-based qHTS assay (AID 1963593);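 note: CHO cells stably overexpressing human ADRB2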
In short: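 CHO cells stably over-expressing ADRB2 were plated overnight at 37C, then dosed with compounds plus a stimulation mix containing 100uM IBMX and 25uM Ro-20-1724 for 0.5hr at room temperature. cAMP was measured by HTRF competition, 1hr.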

[15] = molecular target: D(2) dopamine receptor (Homo sapiens) (UniProt P14416); assay: Dopamine D2 receptor (DRD2) small molecule agonists, cell-based qHTS assay (AID 1963594); note: nearly all actives have a fitted effect of over 35% in size
Sequence of D(2) dopamine receptor (Homo sapiens) (P14416 whole entry, looked up): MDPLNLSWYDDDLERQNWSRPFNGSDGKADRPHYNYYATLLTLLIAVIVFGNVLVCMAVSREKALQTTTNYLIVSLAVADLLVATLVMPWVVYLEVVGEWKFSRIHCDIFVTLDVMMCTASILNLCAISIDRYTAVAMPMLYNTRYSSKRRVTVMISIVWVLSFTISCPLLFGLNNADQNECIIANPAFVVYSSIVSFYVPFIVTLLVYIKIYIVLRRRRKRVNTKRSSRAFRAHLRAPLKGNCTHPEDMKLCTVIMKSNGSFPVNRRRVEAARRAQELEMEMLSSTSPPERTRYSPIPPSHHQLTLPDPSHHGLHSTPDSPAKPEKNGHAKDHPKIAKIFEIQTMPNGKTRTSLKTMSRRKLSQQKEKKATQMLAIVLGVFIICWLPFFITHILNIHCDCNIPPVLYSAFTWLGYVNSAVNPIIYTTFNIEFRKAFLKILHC
In short: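 HEK293 cells stably expressing DRD2 were cultured 24 h at 37 C, then given Ro20-1724 (0.1 mM final) and compounds for 10 min at room temperature. NKH477 (200nM) was then added for 30 min. cAMP was read by HTRF.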

[16] = molecular target: D(2) dopamine receptor (Homo sapiens) (UniProt P14416); assay: Dopamine D2 receptor (DRD2) small molecule antagonists, cell-based qHTS assay (AID 1963595; active = well fitted inhibition curve with a large enough effect in the signal ratio in the repeat runs, with a control signal flat; the % refers to the signal ratio)
In short: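 Stable D2 receptor HEK293 line, 24 h after seeding. Compound preincubated 10 min, then quinpirole (12 nM) with forskolin analogue NKH477 (200 nM), 30 min, room temperature. Detection by time-resolved FRET of cAMP.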

[17] = p53 small molecule agonists, cell-based qHTS assay with human liver microsomes (AID 1963577);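 note: p53 response element beta-lactamase reporter cells with liver microsomes plus NADPH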
In short: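 16 h, 37 C exposure of p53RE-bla cells to compounds with human liver microsomes and NADPH (0.5 mg/mL final each); detection via LiveBLAzer mixture, 2 h dark at room temperature.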

[18] = p53 small molecule agonists, cell-based qHTS assay (AID 1963582; active = well fitted activation curve with a large enough effect in the signal ratio in the repeat runs, not every such curve was filed as active; the % refers to the signal ratio)
In short: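 Cells carrying a p53-responsive bla reporter are treated with test compounds for 16 h at 37 C; beta-lactamase activity is then detected with LiveBLAzer B/G FRET substrate after 2 h at room temperature.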

[19] = cAMP Responsive Elements (CRE) small molecule agonists, cell-based qHTS assay (AID 1963590)
In short: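 Cells carrying a CRE-driven beta-lactamase reporter (HEK 293T) are seeded, incubated overnight (18 h), and treated with test compounds for 3 h at 37 C; reporter activity is then detected with a FRET substrate after 2 h at room temperature.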

[20] = cAMP Responsive Elements (CRE) small molecule antagonists, cell-based qHTS assay (AID 1963591; active = well fitted inhibition curve with a large enough effect in the signal ratio in the repeat runs, not every such curve was filed as active; the % refers to the signal ratio)
In short: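 Cells (CRE-bla HEK 293T, DMEM with 10% dialyzed FBS and 25 mM HEPES) are seeded and incubated 18 h. Compounds are added with NKH477 agonist at 0.25 uM final for 3 h, then FRET substrate for 2 h.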

Measured: Potency

Nc1c(Cl)cc([N+](=O)[O-])cc1Cl
not listed: [17] | [18] | [19] | [20]
inactive: all other assays above

Cl/C=C/Cl
not listed: [5]
inactive: all other assays above

C[N+](C)(C)CC(=O)O
not listed: [6] | [13] | [17] | [18]
inactive: all other assays above

ClC(Cl)c1ccccc1
not listed: [10] | [12] | [17] | [18]
inactive: all other assays above

CC(=O)C1CCOC1=O (stereo unspecified)
not listed: [5]
inactive: all other assays above

O=Cc1cccc(Oc2ccccc2)c1
not listed: [10] | [13] | [17] | [18]
inactive: all other assays above

c1ccoc1
not listed: [5]
inactive: all other assays above
